This is an account of results in PubChem BioAssay.

Calls of active or inactive are those of the source. Unless noted, the rule behind the calls is not given here.

Test [1] can be described thus: liver-stage malaria parasite load reduction – cell-based, known kinase inhibitor set, luminescence, hepatoma host viability (AID 624392).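 Note: infected cells incubated roughly two days before readout.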 As to conditions: Plasmodium liver stage in hepatoma cells, luciferase luminescence, concentration not given here; liver cell % of control: measured here: host liver cell viability; parasite % of control: stronger effect = lower value.
The nature of test [2]: altered dexamethasone sensitivity, NF-kB reporter, cell-based, luciferase, IL-1B stimulus (AID 624486).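 For percent of negative control (+Dex): 100% = mean signal of vehicle control wells on the plate.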 Particulars: IL-1B + dexamethasone, luminescence; percent of negative control (+Dex): actives lie on both sides, concentration not given here; z-score: measured here: IL-1B alone, no Dex.
Test [3] is described as follows: C. elegans survival during P. aeruginosa infection – whole organism (AID 651566).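 Note: tested at 14 µM; sign flipped so higher z means a lower ratio.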 Particulars: C. elegans killed by P. aeruginosa, survival ratio.
The nature of test [4]: pro-inflammatory signaling induction in mouse macrophages – cell-based, murine, luminescence (AID 652131). Particulars: murine macrophage pro-inflammatory reporter, stronger effect = higher value.
Test [5] can be described thus: inducers of IRF3 signaling, differentiated THP-1 – cell-based, PMA-stimulated THP-1, luminescence (AID 1053176). Particulars: PMA-differentiated THP-1, IRF3 reporter luminescence; stronger effect = higher value.
Test [6] in a line: MELAS cybrid and Rieske KO viability enhancers – cell-based, MELAS cybrids, Rieske KO mouse fibroblasts, CellTiter-Glo, primary screen (AID 1508586;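 active = mean z-score across replicates of 1.96 or higher in either the MELAS or the Rieske mutant cell line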;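 note: z relative to plate mean and SD of compound and empty wells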). Particulars: low glucose.
A short description of test [7]: Wnt pathway potentiators raising nuclear beta-catenin – imaging, WNT3A-conditioned medium, mouse C2C12, NPC library, primary screen (AID 1117326; in the data active = nuclear beta-catenin stimulation mostly above about 4.2%, no sharp cut-off; inactive = mostly below about 10%). As to conditions: stronger effect = higher value.
A short description of test [8]: stimulators of insulin release from INS-1E, primary screen, cell-based, 5 mM glucose, NPC library (AID 1117329;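 active = compound raises insulin release from rat beta cells at 5 mM glucose, no numeric limit stated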). Particulars: rat INS-1E insulin secretion, at 10 µM, stronger effect = higher value.
Test [9] can be described thus: growth inhibition of GSK3B-pretreated HCT116 cells – cell-based, CellTiter-Glo, 0.2 to 20 µM (AID 1117336;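 active = compounds lowering colon cancer cell viability after pretreatment blocking the GSK3B kinase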). Particulars: HCT116 viability after GSK3B inhibitor, at 20 µM, stronger effect = higher value.
Test [10] can be described thus: inhibition of endothelial tube formation, primary screen, imaging, VEGF stimulated, CD31 staining, tube area, NPC library (AID 1117340;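 active = compound that reduces growth-factor-driven endothelial tube area in a mixed cell culture, no cutoff stated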). As to conditions: VEGF-stimulated ADSC/ECFC co-culture, at 10 µM, stronger effect = higher value.
A short description of test [11]: GLP1 release stimulators, primary, NCI-H716, NPC library (AID 1117341;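 active = compound raises GLP1 secretion from the human gut endocrine cells, with no numeric limit stated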). As to conditions: NCI-H716 cells, at 10 µM, stronger effect = higher value.
Test [12] in a line: HCT116 colon cancer cell growth inhibition, primary screen, CellTiter-Glo luminescence, NPC library (AID 1117342;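 active = compounds that lower survival of HCT116 colon cancer cells in the luminescence readout, no numeric limit stated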). Particulars: at 20 µM (top of the series).
The nature of test [13]: reduced SW480 viability measured with CellTiter-Glo, NPC library, primary (AID 1117343;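 active = compounds that lower viability of the colon cancer cells in the luminescence readout, with no numeric limit stated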). Particulars: CellTiter-Glo luminescence; at 20 µM (top of the series).
Test [14] in a line: NPC library primary testing for decreased DLD-1 cell viability via CellTiter-Glo (AID 1117346;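 active = compounds that lower survival of DLD-1 colon cancer cells in the luminescence readout, no cutoff given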). As to conditions: DLD-1 viability, CellTiter-Glo luminescence; at 20 µM (top of the series).
The mark [15] stands for this setting: MELAS cybrid survival, CellTiter-Glo 48 h, stronger effect = higher value.
Where [16] appears, read: Rieske KO mouse fibroblast survival, CellTiter-Glo 72 h.

Turning to `NC(=O)CCc1ccccc1Oc1nccc(-c2c(-c3ccc(F)cc3)ncn2C2CCNCC2)n1`, the liver cell % of control in [1] is 91.6%. For the same molecule, the parasite % of control in test [1] is 151% (inactive). Besides, in test [2], the percent of negative control (+Dex) is 95.5% (inactive). Also, the z-score in test [2] is 0.275; in test [3] it was 0.875 (inactive); in [4], 0.861 (inactive); in test [6] (setting [15]), -0.2 (inactive); in [6] (setting [16]) it was -0.462. In test [5], the fraction signal is -0.0055 (inactive).

In test [1], `O=C1NC(=O)C(c2ccccc2)=C1Nc1ccccc1` had a liver cell % of control of 106%. Besides, the parasite % of control in [1] was 119% (inactive). The percent of negative control (+Dex) in test [2] was 99.5% (inactive). Moreover, the z-score was 0.395 in test [2]; 0.425 (inactive) in [3]; -0.099 (inactive) in test [4]; -0.614 (inactive) in test [6] (setting [15]); -0.425 in test [6] (setting [16]). The fraction signal in test [5] is -0.014 (inactive).

For the molecule `CC(CC1c2ccccc2CCc2ccccc21)CN(C)C` (stereo not given), the nuclear beta-catenin stimulation in [7] (at 10 µM) is -1% (inactive); in test [7] (stimulation, at 2 µM), 0.4%. Also, in [8], the insulin secretion stimulation is 29.8% (active). Besides, in test [9], the viability decrease is 34.8% (inactive). The tube area decrease in test [10] is 9.8% (inactive). Moreover, the GLP1 secretion stimulation in test [11] was -1.9% (inactive). Besides, the inhibition of viability in test [12] is 44.4% (active). In addition, the viability decrease (inhibition) is 84.4% (active) in test [13] and 87.7% (active) in test [14].

Regarding `CCOc1ccc(S(=O)(=O)O)c2cccnc12`, the nuclear beta-catenin stimulation in [7] (at 10 µM) is -0.1% (inactive); in [7] (stimulation, at 2 µM), 0.5%. In [8], the insulin secretion stimulation was 6% (inactive). The viability decrease in test [9] is -10.2% (inactive). Besides, the tube area decrease in [10] is -5.5% (inactive). For the same molecule, the GLP1 secretion stimulation in test [11] was -3.3% (inactive). Further, the inhibition of viability in [12] was -0.3% (inactive). Further, the viability decrease (inhibition) in [13] was 1.9% (inactive); in test [14], 0.1% (inactive).

With `Cc1c(C)c2c(c(C)c1OC(=O)c1cccnc1)CC[C@@](C)(CCC[C@H](C)CCC[C@H](C)CCCC(C)C)O2`, the nuclear beta-catenin stimulation in test [7] (at 10 µM) was -0.1% (inactive); in test [7] (stimulation, at 2 µM) it was -0.2%. In [8], the insulin secretion stimulation is -0.2% (inactive). For the same molecule, the viability decrease in test [9] was 13.1% (inactive). For the same molecule, the tube area decrease in test [10] was -9.8% (inactive). For the same molecule, in test [11], the GLP1 secretion stimulation is 5.5% (inactive). Besides, the inhibition of viability in [12] is -2.9% (inactive). Also, the viability decrease (inhibition) was -20.2% (inactive) in [13] and -13.8% (inactive) in test [14].

Regarding `N#Cc1c(NC(=O)c2cccc3ccccc23)sc2c1CCCN2C(=O)C1CC1`, the liver cell % of control in test [1] came to 190%. The parasite % of control in test [1] is 15.9% (inactive). The percent of negative control (+Dex) in test [2] was 106% (inactive). Also, the z-score in [2] is -0.12; in test [3], -0.17 (inactive); in [4], -0.734 (inactive); in test [6] (setting [15]) it was -0.726 (inactive); in test [6] (setting [16]), -0.0978. Further, the fraction signal in test [5] was 0.002 (inactive).

As for `CCC(C(=O)OCCN(CC)CC)c1ccccc1` (stereo not given), the nuclear beta-catenin stimulation in test [7] (at 10 µM) is 1.2% (inactive); in [7] (stimulation, at 2 µM), -0.6%. In addition, the insulin secretion stimulation in test [8] was 1.3% (inactive). In test [9], the viability decrease was -8.4% (inactive). In test [10], the tube area decrease was -11.9% (inactive). In test [11], the GLP1 secretion stimulation was -2.1% (inactive). Further, the inhibition of viability in test [12] was -0.3% (inactive). Moreover, the viability decrease (inhibition) is 4.5% (active) in test [13] and -11.1% (inactive) in test [14].

With `N#Cc1c(NC(=O)c2ccc(F)c3ccccc23)sc2c1CCCC2`, the liver cell % of control in test [1] was determined as 93.8%. The parasite % of control in test [1] is 163% (inactive). The percent of negative control (+Dex) in test [2] is 118% (inactive). In addition, the z-score was 0.625 in [2]; 1.47 (inactive) in test [3]; -1.25 (inactive) in test [4]; -0.605 (inactive) in [6] (setting [15]); 0.108 in test [6] (setting [16]). Also, the fraction signal in [5] is 0.0065 (inactive).

With `O[C@@H]1CO[C@H]2[C@@H]1OC[C@@H]2O`, the nuclear beta-catenin stimulation is 1% (inactive) in test [7] (at 10 µM) and 1% in [7] (stimulation, at 2 µM). The insulin secretion stimulation in [8] is -2% (inactive). In addition, the viability decrease in test [9] was 2.15% (inactive). Besides, the tube area decrease in [10] was 16.5% (inactive). Further, in test [11], the GLP1 secretion stimulation was 1.1% (inactive). Also, the inhibition of viability in test [12] was -9.1% (inactive). The viability decrease (inhibition) in test [13] is 51.8% (active); in [14], -4.4% (inactive).

In turn, `Fc1ccc(Oc2nccc(-c3c(-c4ccc(F)cc4)ncn3C3CCNCC3)n2)cc1` had a liver cell % of control in [1] of 104%. Also, the parasite % of control in test [1] is 122% (inactive). The percent of negative control (+Dex) in test [2] is 107% (inactive). Further, the z-score in test [2] was 1.11; in [3], -1.01 (inactive); in test [4], 7.24 (active); in test [6] (setting [15]), -0.283 (inactive); in test [6] (setting [16]), -0.391. In test [5], the fraction signal was 0 (inactive).

Consider `Cc1ccc(C(C)C)c(O)c1`, for which the nuclear beta-catenin stimulation was 0.6% (inactive) in [7] (at 10 µM) and 0.8% in test [7] (stimulation, at 2 µM). In [8], the insulin secretion stimulation is -3.2% (inactive). The viability decrease in [9] is -0.65% (inactive). Besides, the tube area decrease in test [10] is 15.5% (inactive). Moreover, in test [11], the GLP1 secretion stimulation is -0.9% (inactive). The inhibition of viability in test [12] is -2.9% (inactive). Also, the viability decrease (inhibition) in test [13] was 74.8% (active); in [14], 1.9% (inactive).

Molecule `CS(=O)(=O)c1ccc(Oc2nccc(-c3c(-c4ccc(F)cc4)ncn3C3CCNCC3)n2)cc1` had a liver cell % of control in test [1] of 78.7%. In addition, in test [1], the parasite % of control is 128% (inactive). Moreover, in [2], the percent of negative control (+Dex) was 92% (inactive). Moreover, the z-score in [2] is 0.015; in test [3] it was -0.505 (inactive); in test [4] it was -0.16 (inactive); in test [6] (setting [15]) it was -0.0537 (inactive); in test [6] (setting [16]) it was -0.376. The fraction signal in test [5] was -0.008 (inactive).

As for `Cc1[nH]nc2c1N=C(c1ccccc1Cl)c1cc([N+](=O)[O-])ccc1N2`, in test [1], the liver cell % of control was 92.3% and the parasite % of control is 32.5% (inactive). In addition, in test [2], the percent of negative control (+Dex) is 104% (inactive) and the z-score was -1.15. Besides, in test [5], the fraction signal is -0.0135 (inactive).

In test [1], `COc1cc(Nc2ncc(-c3ccccc3)o2)cc(OC)c1OC` showed a liver cell % of control of 152%. Further, in test [1], the parasite % of control was 18.6% (inactive). For the same molecule, the percent of negative control (+Dex) in test [2] is 93.5% (inactive). The z-score in test [2] was 0.42; in [3], 1.53 (inactive); in [4], -0.164 (inactive); in test [6] (setting [15]), 1.37 (inactive); in [6] (setting [16]) it was -0.275. In addition, the fraction signal in [5] is -0.0025 (inactive).

In the case of `COc1cc2ncn(-c3cc(O[C@@H](C)c4ccccc4Cl)c(C(N)=O)s3)c2cc1OC`, in test [1], the liver cell % of control came to 100%. Besides, the parasite % of control in [1] is 110% (inactive). Moreover, the percent of negative control (+Dex) in test [2] was 124% (inactive). Besides, the z-score in test [2] is 2.36; in [3] it was -0.555 (inactive); in test [4], -0.639 (inactive); in test [6] (setting [15]), -0.552 (inactive); in [6] (setting [16]), 0.815. Besides, the fraction signal in [5] was -0.002 (inactive).

Regarding `O=S(=O)(CCNCc1ccc(-c2ccc3ncnc(Nc4ccc(OCc5cccc(F)c5)c(Cl)c4)c3c2)o1)c1ccccc1`, the liver cell % of control in test [1] came to 108%. Further, in test [1], the parasite % of control was 102% (inactive). Also, the percent of negative control (+Dex) in test [2] is 96.5% (inactive). The z-score in test [2] was -0.355; in test [3] it was -0.37 (inactive); in [4] it was 3.07 (inactive); in [6] (setting [15]), 0.171 (inactive); in test [6] (setting [16]), -0.45. Besides, the fraction signal in [5] was -0.004 (inactive).
